{
  "source": "PubChem BioAssay AID1347383",
  "about": "(Zoeller Lab, School of Medicine, Boston University, 2020)",
  "note": "The source made the active and inactive calls.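 How the source made its calls: active means cell survival after UV exposure 2 SD above solvent-only control wells at 10 µM, confirmed on one or two repeats; inactive means the rest.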",
  "data": [
    {"assay": "protection of CHO cells from pyrene-fatty acid UV killing, primary screen, phospholipid biosynthesis inhibitor project, ZR-82 cells, Analyticon library, screen 2 (AID 1347383);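 further: survival reflects blocked phospholipid synthesis cutting uptake of the phototoxic fatty acid; compound and fatty acid exposure 3 h then viability read next day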", "conditions": "ZR-82 CHO cells, CellTiter Blue, at 10 µM, peroxisome-deficient CHO-K1 variant, with DGAT-1, DGAT-2 and ACAT inhibitors", "values": [
      {"smiles": "CC(C)=CCCC1(C)C(CC=C(C)C)CC2(CC=C(C)C)C(=O)C(=C(O)c3ccccc3)C(=O)C1(C)C2=O", "note": "(centres undefined)", "outcome": "inactive"},
      {"smiles": "C/C=C/c1ccc2oc(-c3ccc(O)c(OC)c3)c(C)c2c1", "outcome": "inactive"},
      {"smiles": "O=C(/C=C/C=C/c1ccc2c(c1)OCO2)N1CCCCC1", "outcome": "inactive"},
      {"smiles": "CC(=O)O[C@@H]1CC[C@@]2(C)C(CC[C@]3(C)C2C(=O)C=C2[C@@H]4[C@@H](C)[C@H](C)CC[C@]4(C)CC[C@]23C)[C@@]1(C)C(=O)O", "note": "(some centres undefined)", "outcome": "inactive"},
      {"smiles": "O=C(O)CCC1OC(=O)C(O)=C1c1ccccc1", "note": "(centres undefined)", "outcome": "inactive"},
      {"smiles": "O=c1ccc2ccc(O[C@@H]3O[C@H](CO)[C@@H](O)[C@H](O)[C@H]3O)cc2o1", "outcome": "inactive"},
      {"smiles": "COC(=O)C1C(O)CCC2CN3CCc4c([nH]c5ccccc45)C3CC21", "note": "(centres undefined)", "outcome": "inactive"},
      {"smiles": "C=CCc1cc(OC)c(OC(C)C(O)c2ccc(O)c(OC)c2)c(OC)c1", "note": "(centres undefined)", "outcome": "inactive"},
      {"smiles": "CC1=C[C@H]2[C@@H](CC1=O)[C@H](C)C[C@H](O)[C@H]2C(C)C", "outcome": "inactive"},
      {"smiles": "CCC/C=C/C=C/C1C[C@@H](O)[C@@H](O)C(=O)[C@H]1CO", "note": "(some centres undefined)", "outcome": "inactive"},
      {"smiles": "CN1[C@@H]2CC[C@H]1CC(OC(=O)C(CO)c1ccccc1)C2", "note": "(some centres undefined)", "outcome": "inactive"},
      {"smiles": "O=C(Cc1ccccc1)O[C@@H]1[C@@H](O)[C@H](O)[C@@H](CO)O[C@H]1O", "outcome": "inactive"},
      {"smiles": "C/C1=C\\CCC2=CC(OC2=O)C(C)(C)/C=C\\C1=O", "note": "(centres undefined)", "outcome": "inactive"},
      {"smiles": "CO[C@@H]1C(=O)CC[C@]2(O)CO[C@H](CC=C(C)C)[C@](C)(O)[C@@]12O", "outcome": "inactive"},
      {"smiles": "O=C1c2c(O)cc(O)cc2O[C@H](c2ccccc2)[C@H]1O", "outcome": "inactive"},
      {"smiles": "CC1=C2C=C(CO)C(CO)CCC2(C)CCC1=O", "note": "(centres undefined)", "outcome": "inactive"},
      {"smiles": "COc1ccc(C(O)CNC(=O)/C=C/c2ccccc2)cc1", "note": "(centres undefined)", "outcome": "inactive"},
      {"smiles": "COC(=O)C12OC1CCC1C3(C)CC(C4=CC(=O)OC4O)OC(=O)C3CCC12C", "note": "(centres undefined)", "outcome": "inactive"},
      {"smiles": "CC1CC(=O)C2CC12C(C)(O)CO", "note": "(centres undefined)", "outcome": "inactive"},
      {"smiles": "C=C1CCC2C(OC(=O)C2(O)COC(C)=O)C2C(=C)C(O)CC12", "note": "(centres undefined)", "outcome": "inactive"},
      {"smiles": "O=c1ccc2cc3ccoc3cc2o1", "outcome": "inactive"},
      {"smiles": "Cc1c(O)cc2c(c1O)C(=O)c1ccccc1C2=O", "outcome": "inactive"},
      {"smiles": "CC1=C2C[C@]3(C)C(=O)C[C@@H](C(C)C)[C@H]3C/C=C(/C)[C@@H]2CC1=O", "outcome": "inactive"},
      {"smiles": "COc1ccc(/C=C/C(=O)O)cc1OC", "outcome": "inactive"},
      {"smiles": "C=C(C)[C@@H]1Cc2cc3c(cc2O1)OC[C@@]1(O)c2ccc(O)cc2O[C@@H]31", "outcome": "inactive"},
      {"smiles": "CCC(C)C(=O)Oc1cc(C)ccc1C1(COC(=O)C(C)C)CO1", "note": "(centres undefined)", "outcome": "inactive"},
      {"smiles": "C[N+](C)(C)C(Cc1c[nH]c2ccccc12)C(=O)[O-]", "note": "(centres undefined)", "outcome": "inactive"},
      {"smiles": "C=CC(C)(C)c1cc(/C=C/C(=O)c2ccc(OC)cc2)c(O)cc1O", "outcome": "inactive"},
      {"smiles": "COc1cc(CNC(=O)CCCCCCC(C)C)ccc1O", "outcome": "inactive"},
      {"smiles": "C/C=C(/C)C(=O)O[C@@H]1C[C@@H](OC(=O)CC(C)C)C2(C)C3C(=O)C=C(C)C2C3C1(C)C", "note": "(some centres undefined)", "outcome": "inactive"},
      {"smiles": "O=C(CCc1ccccc1)C[C@@H](O)CCc1ccccc1", "outcome": "inactive"},
      {"smiles": "CC(=O)C(C)C1OC(CCO)c2cc(C)ccc2C1C", "note": "(centres undefined)", "outcome": "inactive"},
      {"smiles": "O=C(O)C12CCCC(CO)(CO)C1CCC13CC4C(CC12)C4(CO)C3", "note": "(centres undefined)", "outcome": "inactive"},
      {"smiles": "COc1cc(OC2O[C@H](CO)[C@@H](O)[C@H](O)[C@H]2O)c2c(=O)c(-c3ccc(O)cc3)coc2c1", "note": "(some centres undefined)", "outcome": "inactive"},
      {"smiles": "CC1Cc2cc(O)c(O)cc2C(c2ccc(O)c(O)c2)C1C", "note": "(centres undefined)", "outcome": "inactive"},
      {"smiles": "CC1CCC2(C(=O)O)CCC3(C)C(C=CC4C5(C)CC(O)C(O)C6(C)COC(CC43C)C65)C2C1(C)O", "note": "(centres undefined)", "outcome": "inactive"},
      {"smiles": "NC(=O)c1c[nH]c(Cc2ccccc2)cc1=O", "outcome": "inactive"},
      {"smiles": "COc1cc(CC2COC(=O)C2(O)Cc2ccc(O)c(OC)c2)ccc1O", "note": "(centres undefined)", "outcome": "inactive"},
      {"smiles": "CC(C)c1ccc2c(c1)CCC1C(C)(C(=O)O)CCCC21C", "note": "(centres undefined)", "outcome": "inactive"}
    ]}
  ]
}
